# Results reported in publication PMC7862700, “An all-to-all approach to the identification of sequence-specific readers for epigenetic DNA modifications on cytosine”.
# Legend:
# Assay in all cases: DAPPL (digital affinity profiling via proximity ligation, sequencing); 10 mM Tris-HCl pH 7.5, 50 mM NaCl, 1 mM DTT, 4% glycerol, room temperature, 30 min; GST-TFs on glutathione beads, 16-mer random dsDNA library, 0.1% formaldehyde crosslink after washing; high values mean tight binding
# Details in all cases: protein: recombinant; tags: N-terminal GST; dsDNA, one strand shown
# FLI1 = target: T1, FLI1 (Homo sapiens, UniProt Q01543 1-452)
# T1 sequence: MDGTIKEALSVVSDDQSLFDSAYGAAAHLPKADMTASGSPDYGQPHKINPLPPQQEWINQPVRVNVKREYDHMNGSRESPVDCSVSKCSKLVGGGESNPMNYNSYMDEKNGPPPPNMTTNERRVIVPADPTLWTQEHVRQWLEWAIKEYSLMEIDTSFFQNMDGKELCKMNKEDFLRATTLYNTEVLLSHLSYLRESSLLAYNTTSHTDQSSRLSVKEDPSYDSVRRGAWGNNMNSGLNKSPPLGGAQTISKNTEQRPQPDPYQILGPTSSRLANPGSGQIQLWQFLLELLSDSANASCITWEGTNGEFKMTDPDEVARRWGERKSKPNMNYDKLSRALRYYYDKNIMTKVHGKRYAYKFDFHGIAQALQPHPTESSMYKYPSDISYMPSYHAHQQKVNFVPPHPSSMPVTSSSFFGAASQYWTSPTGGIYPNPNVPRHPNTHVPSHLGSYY
# Outline: (§1)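 Yeast served to express human transcription factors as GST fusions, which were then captured on glutathione beads and labelled with DNA barcodes. Pooled with a tag-only sample, they were incubated with 200 nmole of a 16-mer random double-stranded DNA library for 30 min at room temperature in Tris/NaCl/DTT/glycerol buffer, washed, crosslinked with 0.1% formaldehyde, ligated by proximity, amplified by PCR and sequenced. Dividing each hexamer's read frequency for a factor by its frequency for the tag-only sample gives the binding signal.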
# ELK1 = target: T2, ELK1 (Homo sapiens, UniProt P19419 1-428)
# T2 sequence: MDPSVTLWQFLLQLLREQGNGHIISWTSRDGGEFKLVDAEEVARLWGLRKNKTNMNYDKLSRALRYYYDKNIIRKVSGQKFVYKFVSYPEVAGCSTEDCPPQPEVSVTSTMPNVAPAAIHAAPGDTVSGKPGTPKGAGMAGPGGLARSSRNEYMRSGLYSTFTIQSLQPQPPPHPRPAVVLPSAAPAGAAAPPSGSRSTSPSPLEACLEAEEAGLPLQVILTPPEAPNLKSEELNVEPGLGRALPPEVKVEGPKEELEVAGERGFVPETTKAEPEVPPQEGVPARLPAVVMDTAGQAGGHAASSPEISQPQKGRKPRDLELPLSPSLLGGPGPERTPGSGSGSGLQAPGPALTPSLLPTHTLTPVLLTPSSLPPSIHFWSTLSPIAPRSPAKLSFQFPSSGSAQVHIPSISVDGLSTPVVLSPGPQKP
# Outline: as §1
# GABPA = target: T3, GABPA (Homo sapiens, UniProt Q06546 1-454)
# T3 sequence: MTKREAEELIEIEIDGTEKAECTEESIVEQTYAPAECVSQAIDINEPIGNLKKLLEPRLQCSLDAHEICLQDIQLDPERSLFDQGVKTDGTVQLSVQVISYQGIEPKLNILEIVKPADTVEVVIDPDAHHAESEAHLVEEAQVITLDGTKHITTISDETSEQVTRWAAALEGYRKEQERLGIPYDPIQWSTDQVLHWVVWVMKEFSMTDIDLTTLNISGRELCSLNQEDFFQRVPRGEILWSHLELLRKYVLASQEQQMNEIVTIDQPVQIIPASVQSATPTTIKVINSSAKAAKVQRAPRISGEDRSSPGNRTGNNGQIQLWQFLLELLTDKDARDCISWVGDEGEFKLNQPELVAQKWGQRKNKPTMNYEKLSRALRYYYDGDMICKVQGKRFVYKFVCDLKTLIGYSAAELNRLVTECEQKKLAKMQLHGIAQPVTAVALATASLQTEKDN
# Outline: as §1
# ERG = target: T4, ERG (Homo sapiens, UniProt P11308 1-479)
# T4 sequence: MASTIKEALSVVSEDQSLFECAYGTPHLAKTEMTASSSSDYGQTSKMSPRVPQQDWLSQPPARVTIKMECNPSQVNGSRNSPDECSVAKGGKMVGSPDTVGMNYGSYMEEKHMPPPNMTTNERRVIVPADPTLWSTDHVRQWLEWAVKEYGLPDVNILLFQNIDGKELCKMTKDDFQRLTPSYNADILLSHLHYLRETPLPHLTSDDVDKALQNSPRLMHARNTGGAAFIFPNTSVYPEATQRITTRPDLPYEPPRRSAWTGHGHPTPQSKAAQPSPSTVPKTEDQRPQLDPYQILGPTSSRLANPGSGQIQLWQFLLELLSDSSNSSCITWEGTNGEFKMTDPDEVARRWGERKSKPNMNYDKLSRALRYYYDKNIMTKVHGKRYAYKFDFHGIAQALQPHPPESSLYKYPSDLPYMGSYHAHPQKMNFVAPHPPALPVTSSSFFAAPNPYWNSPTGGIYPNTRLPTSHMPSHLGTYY
# Outline: as §1
# ELF1 = ELF1 (Homo sapiens, UniProt P32519 1-619)
# Outline: as §1
# EHF = target: T5, EHF (Homo sapiens, UniProt Q9NZC4 1-300)
# T5 sequence: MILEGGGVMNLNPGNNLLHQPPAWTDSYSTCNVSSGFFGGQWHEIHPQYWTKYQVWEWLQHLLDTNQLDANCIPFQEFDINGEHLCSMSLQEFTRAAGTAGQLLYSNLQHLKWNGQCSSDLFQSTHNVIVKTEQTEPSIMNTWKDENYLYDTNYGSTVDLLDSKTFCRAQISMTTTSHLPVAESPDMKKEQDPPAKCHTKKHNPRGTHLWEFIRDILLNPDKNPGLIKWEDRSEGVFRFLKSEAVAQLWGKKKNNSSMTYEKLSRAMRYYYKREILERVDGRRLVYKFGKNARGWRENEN
# Outline: as §1
# SPI1 = SPI1 (Homo sapiens, UniProt P17947 1-270)
# Outline: as §1
# SPIB = SPIB (Homo sapiens, UniProt Q01892 1-262)
# Outline: as §1
# ELK3 = target: T6, ELK3 (Homo sapiens, UniProt P41970 1-407)
# T6 sequence: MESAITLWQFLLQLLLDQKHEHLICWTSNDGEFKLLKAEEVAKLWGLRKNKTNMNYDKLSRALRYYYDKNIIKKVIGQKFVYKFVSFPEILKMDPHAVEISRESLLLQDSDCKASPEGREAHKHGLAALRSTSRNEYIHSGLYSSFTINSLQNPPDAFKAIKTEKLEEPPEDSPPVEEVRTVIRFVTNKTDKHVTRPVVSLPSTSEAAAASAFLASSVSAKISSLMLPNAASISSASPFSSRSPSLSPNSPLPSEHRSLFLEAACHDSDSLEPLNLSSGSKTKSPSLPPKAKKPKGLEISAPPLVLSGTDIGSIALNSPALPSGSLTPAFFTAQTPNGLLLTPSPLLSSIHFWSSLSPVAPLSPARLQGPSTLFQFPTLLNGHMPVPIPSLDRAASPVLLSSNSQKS
# Outline: as §1
# ELF1, sequence (P32519 whole entry): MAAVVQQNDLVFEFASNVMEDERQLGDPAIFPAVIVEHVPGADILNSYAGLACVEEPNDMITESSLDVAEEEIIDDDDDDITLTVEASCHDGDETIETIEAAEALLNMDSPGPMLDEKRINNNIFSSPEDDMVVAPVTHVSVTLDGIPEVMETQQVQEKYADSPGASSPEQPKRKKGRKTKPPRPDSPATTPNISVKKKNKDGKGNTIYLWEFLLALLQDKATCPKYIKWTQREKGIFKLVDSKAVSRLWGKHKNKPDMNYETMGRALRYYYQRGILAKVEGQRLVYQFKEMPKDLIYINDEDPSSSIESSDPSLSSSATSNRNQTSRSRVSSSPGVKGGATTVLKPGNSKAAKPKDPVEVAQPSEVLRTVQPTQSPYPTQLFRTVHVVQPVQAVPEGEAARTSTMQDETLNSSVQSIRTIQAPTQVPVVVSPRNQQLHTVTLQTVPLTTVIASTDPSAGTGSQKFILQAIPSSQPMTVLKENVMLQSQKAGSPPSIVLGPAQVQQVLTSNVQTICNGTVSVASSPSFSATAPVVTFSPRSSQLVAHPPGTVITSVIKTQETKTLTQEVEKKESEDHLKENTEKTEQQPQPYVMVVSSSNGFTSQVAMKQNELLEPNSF
# SPIB, sequence (Q01892 whole entry): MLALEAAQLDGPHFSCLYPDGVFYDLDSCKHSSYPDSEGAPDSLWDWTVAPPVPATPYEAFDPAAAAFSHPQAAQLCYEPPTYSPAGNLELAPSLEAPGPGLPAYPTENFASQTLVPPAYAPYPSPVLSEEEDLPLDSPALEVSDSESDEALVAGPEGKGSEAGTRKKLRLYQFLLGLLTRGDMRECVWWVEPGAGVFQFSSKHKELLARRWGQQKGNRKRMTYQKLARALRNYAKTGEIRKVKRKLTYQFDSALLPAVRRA
sequence,measurement,setting,value
AATACC,binding signal,FLI1,"1.25 fold enrichment (6-mer frequency, TF over GST control)"
same,binding signal,ELK1,"1.09 fold enrichment (6-mer frequency, TF over GST control)"
same,binding signal,GABPA,"1.09 fold enrichment (6-mer frequency, TF over GST control)"
same,binding signal,ERG,"1.21 fold enrichment (6-mer frequency, TF over GST control)"
same,binding signal,ELF1,"1.19 fold enrichment (6-mer frequency, TF over GST control)"
same,binding signal,EHF,"1.19 fold enrichment (6-mer frequency, TF over GST control)"
same,binding signal,SPI1,"1.14 fold enrichment (6-mer frequency, TF over GST control)"
same,binding signal,SPIB,"1.16 fold enrichment (6-mer frequency, TF over GST control)"
same,binding signal,ELK3,"1.25 fold enrichment (6-mer frequency, TF over GST control)"
